From PubChem BioAssay AID449762 (Southern Research Specialized Biocontainment Screening …, 2010)
Among all 330,000 compounds or so, about 1,900 (0.58%) were called active. Another 4% or so got no clear call; they are omitted. These entries were drawn from the full list. Results with a measured potency or affinity are listed apart. Unmarked numbers belong to inactive results. Rule as the data show it: inconclusive = inhibition above about 70% without an active follow-up result; inactive = below that.

Test: M. tuberculosis growth inhibition, HTS (AID 449762);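 also: bacterial growth assessed after seven days of incubation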
Settings: M. tuberculosis H37Rv growth inhibition, 7H9 media; at 25 µM; active compounds read high

Compound | inhibition [%]
CCOc1ccc(N2C(=O)CC(NC3CCN(C(=O)c4ccc(F)cc4)CC3)C2=O)cc1 (stereo unspecified) | -3
O=C(Oc1ccc(Br)cc1)c1cncc(Br)c1 | -0.43
Cc1cccc(OC(=O)c2cncc(Br)c2)c1 | 23.5
O=C(CCC(=O)Nc1ccc(F)cc1)N/N=C/c1ccc(O)cc1O | -2.52
CC1CCCCN1Cc1c(O)ccc2c(=O)c(-c3ccc(Cl)cc3)coc12 (stereo unspecified) | 0.71
O=C1c2ccccc2C(=O)N1C(CO)C(O)c1ccc([N+](=O)[O-])cc1 (stereo unspecified) | -1.67
O=C(CSC(=S)N1CCOCC1)Nc1ccc(S(=O)(=O)Nc2ncccn2)cc1 | -0.18
O=C(NNc1c2ccccc2nc2ccccc12)c1ccc(O)cc1 | 13.8
CCCC(=O)NNc1c2ccccc2nc2ccccc12 | -11.4
[O-][n+]1cccc(C(O)c2ccccc2)c1 (stereo unspecified) | -13.5
COC(=O)c1c(C)oc(C)c1S(=O)(=O)N1CCOCC1 | -2.09
C=CCNC(=O)C1CC(=O)N(c2ccc(OCC(=O)Nc3c(C)cccc3C)cc2)C1 (stereo unspecified) | 1.18
Cc1nnc(C)n1/N=C/c1c(O)ccc2ccccc12 | 2.29
Cc1nc2ccccc2c(=O)n1/N=C/c1c(O)ccc2ccccc12 | 9.53
O=C(Oc1ccccc1-c1nnco1)c1ccccc1 | -3.01
Clc1ccccc1COc1ccccc1-c1nnco1 | 19.4
C/C(=N/NC(=O)c1ccc(Br)o1)C(C)C | 3.04
COCCNC(=S)N1CCc2cc(OC)c(OC)cc2C1c1cccs1 (stereo unspecified) | -7.46
NC(=S)N/N=C/c1ccccc1OCc1cccc(Cl)c1 | 2.95
NC(=S)N/N=C\c1ccccc1OCc1ccccc1 | 49.5
Cc1ccc(N2C(=O)c3cccc([N+](=O)[O-])c3C2=O)cc1C | -6.94
COc1ccc(-c2cc3c(=O)n(CC(=O)NCCCN4CCC(N5CCCCC5)CC4)ncn3n2)cc1 | 2.99
COc1ccc(-c2cc3c(=O)n(CC(=O)NCCCN4CCN(Cc5ccccc5)CC4)ncn3n2)cc1 | 1.94
O=C(NCCC1=CCCCC1)C1CCN(C(=O)c2ccc(Br)cc2)CC1 | 5.13

Compound | inhibition [%]
Cc1ccccc1OCCn1cc(C(=O)O)c2ccccc21 | -0.94
O=C(CCS(=O)(=O)c1ccc(F)cc1)Nc1nc(-c2ccncc2)cs1 | 31.5
O=C(CCS(=O)(=O)c1ccccc1)Nc1nc(-c2ccc(F)cc2)cs1 | 8.67
CCc1cc(C(=O)Nc2ncccc2O)sc1C | 6.5
Cc1ccnc2nc(C(=O)Nc3nc(-c4ccccn4)cs3)nn12 | 0.14
COc1cccc(-c2nc(CS(=O)(=O)CC(=O)NCCCN3CCc4ccccc4C3)c(C)o2)c1 | -28.4
CCCc1cc(=O)n2[nH]cnc2n1 | -4.95
Cc1cc(C)n(CCOc2ccc(Br)cc2)n1 | 2.96
c1csc(CCNc2ncnc3sc4c(c23)CCC4)c1 | 1.63
COc1ccc(/C=N/Nc2ncnc3sc4c(c23)CCCC4)cc1OC | -2.36
CC(=O)CSc1nnc2cc(C)c3ccccc3n12 | 0.13
CC(=O)N1CCN(c2ccc(NC(=O)c3cccc(OCc4ccccc4)c3)cc2)CC1 | 62.8
Cn1c(=O)c2c(nc(NCC(O)CO)n2CCc2ccccc2)n(C)c1=O (stereo unspecified) | 2.12
CN1CCN(c2ccc(NC(=O)c3cccc(S(=O)(=O)N4CCCC4)c3)cc2)CC1 | -4.85
Cc1[nH]n(-c2ccccc2)c(=O)c1C(c1cccc([N+](=O)[O-])c1O)c1c(C)[nH]n(-c2ccccc2)c1=O | -4.36
COc1ccc(C(C[N+](=O)[O-])c2c(C)[nH]n(-c3ccccc3)c2=O)cc1 (stereo unspecified) | 32.3
CCN1CC(C)C(O)(c2ccccc2)CC1C (stereo unspecified) | -1.44
CCC1C(c2ccccc2)NC(c2ccccc2)CC1(O)c1ccc(F)cc1 (stereo unspecified) | 29.1
NC(=O)CC(NC(=O)Cc1cccc2ccccc12)c1ccc(N2CCC(Cc3ccccc3)CC2)c([N+](=O)[O-])c1 (stereo unspecified) | -0.77
COc1ccc(CN(C)C(=O)c2ccc(NC(=O)CC3SC(N4CCCC4)=NC3=O)cc2)c(OC)c1 (stereo unspecified) | 7.53
CC1CC(C)(C)CC2(C1)NC(=O)N(CC(=O)Nc1ccc(N3CCCCC3)cc1)C2=O (stereo unspecified) | 5.59
C=C(C)CNC(=S)NN=C1c2ccccc2-c2ccccc21 | 12.3
CC(C)NC(=S)NN=C1c2ccccc2-c2ccccc21 | -0.95
Cc1cc2c(cc(C(=O)O)n2C)s1 | -1.98

Compound | inhibition [%]
CCN(CC)CCNC(=O)c1cc2c(-c3ccc(Cl)cc3)nn(C)c2s1 | 7.68
CCN(CC)CCCNC(=O)c1cc2c(-c3ccc(Cl)cc3)nn(C)c2s1 | 47.1
c1ccc(-c2cc3ccccc3nc2N2CCCC2)cc1 | 4.32
Clc1ccc(-c2cc3ccccc3nc2N2CCOCC2)cc1 | 48.3
Cc1ccc(NC(=O)COC(=O)CCc2ccc(S(=O)(=O)N3CCOCC3)cc2)cc1F | 2.39
O=C(O)c1ccccc1C(=O)NC1CCCCNC1=O (stereo unspecified) | -1.29
OCCNCC(O)Cn1ccc2ccccc21 (stereo unspecified) | -2.23
OC(CNc1ccccc1)Cn1ccc2ccccc21 (stereo unspecified) | 12.2
CC(=O)c1ccc(C(=O)NC2CCCN(Cc3ccccc3F)C2)s1 (stereo unspecified) | -25.9
Cc1cc(C)cc(NC(=O)CCn2cnc3cc(C)c(C)cc32)c1 | 62.6
COc1ccc(C=C2C(=O)OC(C)(C)OC2=O)cc1OC | 5.49
COc1ccc(/C=C2\Cc3ccccc3C2=O)cc1OC | 5.99
CNC(=O)C(=O)NCC(c1cccs1)S(=O)(=O)c1ccc(F)cc1 (stereo unspecified) | -2.67
Cc1ccc(C)c(N2CCN(C(=O)c3ccc(NC4=NC5CS(=O)(=O)CC5S4)cc3)CC2)c1 (stereo unspecified) | -1.31
N#CC(C(=O)Nc1cccc(Cl)c1)=C1Nc2ccccc2N1 | 2.4
N#CC(C(=O)Nc1ccc(Cl)cc1)=C1Nc2ccccc2N1 | 1.22
O=C(CCCN1C(=O)S/C(=C\C=C\c2ccccc2)C1=O)Nc1ccc(C(=O)O)cc1 | -3.27
O=C(COc1ccc(C(=S)N2CCOCC2)cc1Cl)Nc1ccccc1Cl | 6.58
O=C(NNC(=O)C1CCN(S(=O)(=O)c2ccccc2C(F)(F)F)CC1)c1ccccc1O | 6.28
COc1cccc(N2CCN(C(=O)CCNS(=O)(=O)c3ccc4c(c3)c(=O)n(C)c(=O)n4C)CC2)c1 | -0.56
CCC(CC)c1nnc(NC(=O)c2cc([N+](=O)[O-])ccc2N2CCCCC2)s1 | 9.65
Cc1ccc(Nc2nc(N)nc(CN3CCN(C)CC3)n2)cc1 | -7.52
COc1ccc(Nc2nc(N)nc(CN3CCc4ccccc4C3)n2)cc1 | 7.44
CCC(C)c1ccc(OCC(=O)O)cc1 (stereo unspecified) | -1.06

Compound | inhibition [%]
CCOc1cc(C(N)=O)cc(Br)c1OC | -2.81
COC(=O)c1ccc(COC(=O)c2ccc(CO)cc2)o1 | 9.22
CC(C)COC(=O)NCCCOC(=O)Nc1ccccc1 | 2.06
Cc1ccc(C)c(NC(=O)CCc2c(C)nn(-c3ccc(N4CCCCC4)nn3)c2C)c1 | -0.31
COc1ccccc1CNC(=O)CSc1nc(C)cs1 | -6.19
CN(CCOc1ccc(Cl)cc1)C(=O)CN1C(=O)NC2(CCCC2)C1=O | -10.9
Fc1ccc(OCCOCCN2CCNCC2)cc1 | -3.98
COc1ccc(C[C@H]2CN3C(=NC[C@H]3C)N2CCNC(=O)CCC2CCCCC2)cc1 | 2.73
COc1ccc(C[C@H]2CN3C(=NC[C@@H]3C)N2CCNC(=O)CCC2CCCCC2)cc1 | -0.84
O=C1C(Cc2ccccc2)Nc2ncnc(N3CCN(c4ccccc4)CC3)c2N1Cc1ccc(Br)cc1 (stereo unspecified) | 0.68
COc1ccc(C2CC(=O)C3=C(C2)Nc2ccccc2N(C(C)=O)C3c2ccco2)cc1 (stereo unspecified) | -14
CC(CN1CCOCC1)C(=O)c1ccccc1 (stereo unspecified) | 3.78
O=C(c1ccc(F)cc1)C(CN1CCOCC1)c1ccccc1 (stereo unspecified) | 3.13
COc1ccc(C(NC(=O)c2cccc(F)c2)c2ccccc2)cc1 (stereo unspecified) | -16.4
C=CCn1cnc2c(nnn2-c2cc(C)cc(C)c2)c1=O | 7.46
Cc1ccc(C(=O)NN(CCC(=O)NC(C)(C)C)C2=NS(=O)(=O)c3ccccc32)cc1 | 3.72
O=C(O)c1ccc(Cl)c(S(=O)(=O)N(Cc2ccccc2)c2ccccc2)c1 | -3.72
CC1(C)CC(NC(=O)c2cccc(S(=O)(=O)N(Cc3ccccc3)c3ccccc3)c2)CC(C)(C)N1 | -5.74
Cc1nn(CCCC(=O)N2CCN(c3ccc(F)cc3)CC2)c(C)c1[N+](=O)[O-] | 2.18
Cc1cc[n+](CC[n+]2ccc(C)cc2)cc1 | -0.82
CCC(C)(C)c1ccc(OCC(=O)N(C)C)c(C(C)(C)CC)c1 | -12.9
CCc1ccc(C(=O)Nc2ccc3nc(C)ccc3c2)cc1 | 0.01
CCc1nc2ccccc2c(C(=O)Nc2ccc(C)cc2)c1C | 4.44
CCc1nc2ccccc2c(C(=O)Nc2cccc(C)c2)c1C | 7.7
